GALR2 blocker: blocks the human galanin receptor 2 | O43603 | GALR2-expressing cells, antagonist mode | inhibition, % at 4 µM | actives 0.39% (n = 140,000); in the data active = inhibition above about 27%;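 also: cells stimulated with galanin 1-16 at roughly its EC80; 0% = agonist challenge control and 100% = basal control without agonist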
PLAP activator: activators of human placental alkaline phosphatase; P05187; purified PLAP enzyme, luminescent substrate read-out; stronger effect = higher value; activation fold at 20 µM; actives 1.2% (n = 96,000); in the data active = activation fold above about 2
Target sequence (P05187 whole entry, looked up): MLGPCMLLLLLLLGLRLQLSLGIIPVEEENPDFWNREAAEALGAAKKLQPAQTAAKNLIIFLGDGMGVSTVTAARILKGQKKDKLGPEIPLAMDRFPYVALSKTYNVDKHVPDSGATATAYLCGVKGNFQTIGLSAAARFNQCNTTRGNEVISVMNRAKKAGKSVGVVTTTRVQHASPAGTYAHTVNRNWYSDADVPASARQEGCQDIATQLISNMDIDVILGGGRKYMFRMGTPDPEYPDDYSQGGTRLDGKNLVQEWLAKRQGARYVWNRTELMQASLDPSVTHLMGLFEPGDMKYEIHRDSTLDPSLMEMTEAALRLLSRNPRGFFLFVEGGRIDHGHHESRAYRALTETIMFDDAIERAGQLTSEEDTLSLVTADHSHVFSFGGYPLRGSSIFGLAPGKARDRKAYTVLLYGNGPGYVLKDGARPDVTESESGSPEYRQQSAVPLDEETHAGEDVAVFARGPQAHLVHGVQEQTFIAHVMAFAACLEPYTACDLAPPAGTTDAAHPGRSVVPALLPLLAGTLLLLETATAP
GALR2 ag: activates the human galanin receptor 2; activation, % (concentration not given with the values); AID 803; actives 0.48% (n = 140,000); O43603; GALR2-expressing cells, agonist activation read-out; in the data active = activation above about 5%, passing the limit was not always enough;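 also: 0% = vehicle buffer wells and 100% = reference agonist at full effect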
S1P2 blocker: blocks the human S1P2 receptor; cell-based S1P2 antagonist assay, inhibition at 5 uM; inhibition, % at 5 µM; actives 0.21% (n = 97,000); in the data active = inhibition above about 45%;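 also: CRE beta-lactamase reporter cells expressing human S1P2 stimulated with S1P; 0% = agonist at EC80 alone and 100% = agonist plus reference antagonist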
S1P2 ag: S1P2 (human) receptor agonism; actives 0.46% (n = 97,000); O95136; activation, % at 4.5 µM; S1P2-expressing cell line, agonist reporter read-out; in the data active = activation above about 16%;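 also: 0% = vehicle low control and 100% = maximal reference agonist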
* marks the source's active call; other numbers are inactive results; x = not tested or not shown. Most compounds without a hit are left out; they make up all but 2% or so of the library.

SMILES	GALR2 blocker	PLAP activator	GALR2 ag	S1P2 blocker	S1P2 ag
O=c1oc2ccccc2cc1-c1nc2ccccc2o1	2	1.1	-1	7	-3
CC(=O)NCCn1c(SCc2cc(=O)n3cc(Cl)ccc3n2)nc2ccccc2c1=O	3	1.1	-2	-37	22*
Cc1ccc(-c2nn3c(C)nnc3s2)cc1NC(=O)c1ccc(-c2ccc(Cl)cc2Cl)o1	-3	1.2	6.8*	x	x
CCOC(=O)c1c(C)[nH]c(C)c1C(=O)COC(=O)c1ccc(Cl)c(S(N)(=O)=O)c1	2	1.6	0	-5	-1
O=c1[nH]cnc2scc(C3COc4ccccc4O3)c12 (configuration not stated)	12	2.1*	-1	x	x
CCCN(CC1CC1)c1nc(N)c(C#N)c(CC#N)c1C#N	-8	1	-1	-35	16*
CCCCCCOC(=O)C(C#N)c1nc2ccccc2nc1N1CCOCC1 (configuration not stated)	-2	1.2	-1	66*	-1
COc1ccc(CC(=O)Nc2cccc(-c3nnc(-c4cccc(C)c4)o3)c2)cc1OC	28*	0.9	-1	x	x
N/C(=N\c1nc2c(c(=O)[nH]1)CCCC2)Nc1ccccc1Sc1ccccc1	-10	2*	0	-2	-7
O=C1c2[nH]nc(-c3ccccc3O)c2C(c2cccc(Cl)c2)N1Cc1ccco1 (configuration not stated)	1	1.2	-2	-4	-3
O=C1NCCN1C(=O)C12CC3CC(CC(C3)C1)C2	5	1	-3	5	-3
Nn1c(SCc2cccc(C(F)(F)F)c2)nnc1-c1ccco1	-16	0.9	-2	2	-11
CCN(CC(=O)NCCc1ccc(S(N)(=O)=O)cc1)Cc1nc2cc(OC)c(OC)cc2c(=O)[nH]1	4	2.9*	-3	10	-4
O=C(Nc1ncn[nH]1)c1ccc(Cl)c(S(=O)(=O)Nc2ccc(Cl)cc2)c1	3	x	-1	x	x
Cc1cc(-n2c(C)cc(C(=O)CSc3ncnc4ccccc34)c2C)no1	21	1	-2	60*	-5
Cc1ccc(C(=O)CN(C(=O)c2ccc(Cl)c(Cl)c2)N2C(=O)C3C4C=CC(C4)C3C2=O)cc1 (configuration not stated)	7	1.4	-2	17	-10
CCc1nnc(NC(=O)CCC(=O)N2CCN(CCOc3ccc(C)cc3)CC2)s1	-1	1.5	-1	18	0
O=C(Cc1cn(Cc2cccc(Cl)c2)c2ccccc12)N1CCCCCC1	3	x	0	x	x
CCN(CC)c1ccc(-c2nn3c(-c4ccccc4OC)nnc3s2)cc1	11	1.4	6.8*	3	4
Cc1nn(-c2ccccc2)c(Cl)c1/C=N/Nc1nc2ccccc2[nH]1	13	x	5.5*	x	x
CCOc1ccc(-c2[nH]ncc2Oc2cccc(OC)c2)c(O)c1	1	2.6*	-2	-10	-2
COc1ccc(CN2C(=S)NC(C)(C)CC2(C)O)cc1 (configuration not stated)	1	x	0	x	x
CNc1nc(-c2ccccn2)nnc1-c1ccccc1	-10	1.4	-1	-21	-3
CCOC(=O)c1c(C)n(C)c2cc(-c3ccc(C)cc3)c(O)cc12	-9	x	5.3*	x	x
COC(=O)[C@H](CCSC)NC(=O)Nc1ccc(OC)cc1OC	9	0.8	-2	13	-8
SMILES	GALR2 blocker	PLAP activator	GALR2 ag	S1P2 blocker	S1P2 ag
CC(C)c1ccc2[nH]c(O)c(N=NC(=O)c3ccc(CSc4nncn4C)cc3)c2c1	-1	x	5.1*	x	x
COc1cccc(-c2nnc3n2N=C(C(C)(C)C)CS3)c1	20	1.1	-2	98*	-8
CCOc1ccc(NC(=O)CN(C)CC(=O)Nc2cc(Cl)ccc2C#N)cc1OCC	0	2.1*	-1	1	-5
COC(=O)c1cn[nH]c1NC(=S)Nc1ccc(Cl)c(Cl)c1	5	2.5*	-7	-2	-6
O=C1CSC(c2ccccn2)N1Cc1cn2ccccc2n1 (configuration not stated)	7	1.2	-1	16	-1
COc1cc2c(cc1OC)-c1cc(OCc3cccnc3)nc(=O)n1CC2	2	0.9	-1	-36	23*
COC(=O)c1cn[nH]c1NC(=S)Nc1ccc(C)cc1Cl	11	1.1	-2	-19	-11
N#CCN1CCN(CC(=O)Nc2cccc3ccccc23)CC1	3	0.9	-2	3	760*
Cc1cccc(-n2c(SCc3cc(=O)n4ccsc4n3)nc3ccccc32)c1	0	x	1	-42	26*
Cc1ccc(NC2=NCC(=O)N2Cc2ccc3c(c2)OCO3)cc1	12	1.2	-1	x	x
COc1cc(C2c3c(n[nH]c3C)C(=O)N2c2ccc(C)cc2)ccc1O (configuration not stated)	5	2.2*	0	x	x
Clc1cccc(Nc2c3c(nc4ncnn24)CCC3)c1	4	2*	-2	1	-8
CC(=O)C1=C(O)C(=O)N(CC#N)C1c1cccs1 (configuration not stated)	-4	1.1	-1	15	37*
CCc1ccc2[nH]c(=O)c(CN(Cc3ccc4c(c3)OCO4)Cc3nnnn3C3CCCC3)cc2c1	1	1.5	-2	1	24*
CC(=O)c1cc(C#N)c(Oc2ccc(Cl)cc2Cl)nc1C	-4	x	-2	18	0
Cc1nc(N2CCC(C)CC2)c2nnn(Cc3ccccc3)c2n1	-1	x	-2	-24	7
CC(C)CN1C(=O)NC(NS(=O)(=O)c2ccc(N)cc2)(C(F)(F)F)C1=O (configuration not stated)	-3	x	-2	x	x
COc1ccc(C(=O)N=C2CCC(C#N)=C3c4cc(OC)c(OC)cc4CCN23)cc1	14	x	3	x	x
COc1cccc(-c2nnc3sc(C4CCCCC4)nn23)c1	-13	1.8	1	-10	-4
Cc1ccc2nc(-c3ccc(SCC(=O)Nc4nnc(C)s4)nc3)[nH]c2c1	13	x	5.3*	x	x
COc1ccccc1NC(=O)COc1ccccc1	4	0.8	-1	14	-4
c1ccc(-n2nnnc2Oc2cccc3cccnc23)cc1	-1	1.2	-3	16	-9
CC1CCN(c2ccc(NC(=S)NC(=O)c3ccc(-c4cccc([N+](=O)[O-])c4)o3)cc2)CC1	6	0.9	-2	-16	-4
Cc1ccc(/C=C2\CCC3=C2OC(N)=C(C#N)C3c2ccc(C)cc2)cc1 (configuration not stated)	-7	1.3	12*	24	17*
c1ccc(-c2nnc(-c3ccccn3)nc2NC2CCCCC2)cc1	17	2.4*	-2	0	-8
O=C(NNS(=O)(=O)c1ccccc1[N+](=O)[O-])c1cccc([N+](=O)[O-])c1	3	x	-1	x	x
CCOC(=O)C1CCN(Cc2ccc(Cl)c(Cl)c2)CC1	0	2*	0	17	-1
Cc1cc(NC(=O)CSc2nc3ccc(Cl)cc3[nH]2)no1	1	2.7*	-3	-7	-2
Cc1cccc(OCCNC(=O)c2cccc(Oc3ccc(C(F)(F)F)cc3[N+](=O)[O-])c2)c1	-1	x	-2	x	x
Cc1n[nH]c(=S)n1/N=C/c1ccc(-c2ccccc2[N+](=O)[O-])o1	8	2*	-2	-13	-5
